Assay [1] in a line: qHTS assay to test for compound auto fluorescence at 535 nm (green) in HEK293 cells (AID 720680). (Quantitative high-throughput screening tests each substance at several concentrations.)
Assay [2] in a line: qHTS assay to test for compound auto fluorescence at 460 nm (blue) in HEK293 cell free culture (AID 720681). Put shortly:
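Blue fluorescence (Ex 405/Em 460 nm, triamterene-equivalent) was read immediately after pin transfer of compound or DMSO into medium (DMEM, 10% FBS) without cells.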

Assay [3] can be described thus: qHTS assay to test for compound auto fluorescence at 535 nm (green) in HEK293 cell free culture (AID 720682). Summed up: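 Green-channel intensity (Ex/Em 485/535 nm) was recorded from compound-treated wells containing only DMEM with 10% FBS. Fluorescein provided the equivalency standard.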
Assay [4] in a line: qHTS assay to test for compound auto fluorescence at 590 nm (red) in HEK293 cell free culture (AID 720683). Put shortly: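 Red-channel autofluorescence of compounds in culture medium (DMEM, 10% FBS), no cells, measured at 540/590 nm. Rose Bengal sodium is the reference fluorophore for equivalence.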
Assay [5] is described as follows: qHTS assay to test for compound auto fluorescence at 590 nm (red) in HepG2 cell free culture (AID 720684). Put shortly: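 Plate contents were MEM with 10% FBS plus test compound or DMSO, no cells. Fluorescence was recorded with 540 nm excitation and 590 nm emission.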
Assay [6] can be described thus: qHTS assay to test for compound auto fluorescence at 460 nm (blue) in HepG2 cell free culture (AID 720685). Put shortly:
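Compound (23 nL) or DMSO pinned into cell-free MEM with 10% FBS; blue fluorescence read at 405/460 nm excitation/emission, expressed as auto-fluorescence equivalency to triamterene.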

Assay [7] can be described thus: qHTS assay to test for compound auto fluorescence at 535 nm (green) in HepG2 cell free culture (AID 720686).
A short description of assay [8]: qHTS assay to test for compound auto fluorescence at 460 nm (blue) in HepG2 cells (AID 720687). Summed up: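 Blue-channel autofluorescence (Ex/Em 405/460 nm, triamterene-equivalent) was measured after 1 hr compound exposure at 37 C, 5% CO2. Cells were HepG2, plated overnight at 37 C in MEM plus 10% FBS.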
In assay [9] the target is Glucocorticoid receptor (Homo sapiens) (UniProt P04150). The assay is described as follows: qHTS assay to identify small molecule agonists of the glucocorticoid receptor (GR) signaling pathway (AID 720691; active = well fitted activation curve with a large enough effect in the signal ratio in the repeat runs, not every such curve was filed as active; the % refers to the signal ratio). Put shortly:
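qHTS in GR-bla HeLa cells: 4 h settling at 37 C/5% CO2, 18 h compound incubation at 37 C, 2 h LiveBLAzer B/G FRET substrate at room temperature, fluorescence intensity measured.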

The target is the same in assay [10]. The assay is described as follows: qHTS assay to identify small molecule antagonists of the glucocorticoid receptor (GR) signaling pathway (AID 720692; active = well fitted inhibition curve with a large enough effect in the signal ratio in the repeat runs, not every such curve was filed as active; the % refers to the signal ratio; note: potency is the fitted concentration of half-maximal effect). Put shortly: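 Inhibition of glucocorticoid signalling is measured in HeLa cells with a GRE-controlled beta-lactamase reporter; cells are co-treated with compound and 5 nM dexamethasone (final) for 18 h before FRET substrate readout.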

Assay [11] is described as follows: qHTS assay for identifying genotoxic compounds that show differential cytotoxicity against isogenic chicken DT40 cell lines with known DNA damage response pathways - wild type cell line (AID 743012). Note: nearly all actives have a fitted effect of over 60% in size. Note: potency is the fitted concentration of half-maximal effect. Summed up: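 First, wild type DT40 cells were plated at 300 per well and equilibrated about 0.5 h at 37 C/5% CO2. Next, compounds in DMSO were added and exposure lasted 40 h. Finally, CellTiter-Glo was added for 30 min at room temperature and luminescence recorded.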

A short description of assay [12]: qHTS assay for identifying genotoxic compounds that show differential cytotoxicity against isogenic chicken DT40 cell lines with known DNA damage response pathways - Rev3 mutant cell line (AID 743014). Note: nearly all actives have a fitted effect of over 55% in size. Note: potency is the fitted concentration of half-maximal effect.
A short description of assay [13]: qHTS assay for identifying genotoxic compounds that show differential cytotoxicity against isogenic chicken DT40 cell lines with known DNA damage response pathways - Rad54/Ku70 mutant cell line (AID 743015). Note: nearly all actives have a fitted effect of over 60% in size. Note: potency is the fitted concentration of half-maximal effect.
A short description of assay [14]: qHTS assay to identify small molecule antagonists of the androgen receptor (AR) signaling pathway - cell viability counter screen (AID 743033; note: nearly all actives have a fitted effect of over 45% in size; note: potency is the fitted concentration of half-maximal effect).
A short description of assay [15]: qHTS assay to identify small molecule antagonists of the androgen receptor (AR) signaling pathway using the MDA cell line - cell viability counter screen (AID 743041; note: nearly all actives have a fitted effect of over 45% in size; note: potency is the fitted concentration of half-maximal effect). Put shortly: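 R1881-driven MDA-kb2 AR-luc cells, 3,000/well, were dosed with library compounds for 16 h; cell health came from CellTiter-Fluor fluorescence in the reporter wells.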
Assay [16] in a line: qHTS assay to identify small molecule antagonists of the thyroid receptor (TR) signaling pathway - cell viability counter screen (AID 743064). Note: nearly all actives have a fitted effect of over 50% in size. Note: potency is the fitted concentration of half-maximal effect. Put shortly: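 In rat pituitary GH3.TRE-Luc reporter cells co-exposed to compound and 1 nM T3 for 23.5 h, cytotoxicity was assessed with CellTiter-Fluor in the same wells, read by fluorescence.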
The nature of assay [17]: qHTS assay to identify small molecule antagonists of the glucocorticoid receptor (GR) signaling pathway - cell viability counter screen (AID 720693). Note: nearly all actives have a fitted effect of over 55% in size.
Assay [18] addresses Androgen receptor (Homo sapiens) (UniProt P10275). Kind of assay: qHTS assay to identify small molecule agonists of the androgen receptor (AR) signaling pathway (AID 743036; active = well fitted activation curve with a large enough effect in the signal ratio in the repeat runs, with a control signal flat, not every such curve was filed as active; the % refers to the signal ratio). Put shortly: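 Cell-based FRET reporter assay: HEK293 line with a UAS-beta-lactamase construct, compounds added in DMSO, 16 h exposure at 37C, then 2 h substrate step at room temperature and fluorescence intensity read.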

The target is the same in assay [19]. Kind of assay: qHTS assay to identify small molecule agonists of the androgen receptor (AR) signaling pathway using the MDA cell line (AID 743040; note: nearly all actives have a fitted effect of over 20% in size). Summed up:
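After a 5 h incubation at 37C and 0% CO2, MDA-kb2 reporter cells were dosed with compounds in DMSO and kept 16 h under the same conditions. Luciferase activity was then read as luminescence with ONE-Glo.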

The target is the same in assay [20]. Kind of assay: qHTS assay to identify small molecule antagonists of the androgen receptor (AR) signaling pathway using the MDA cell line (AID 743042; note: nearly all actives have a fitted effect of over 55% in size). Put shortly:
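Antagonist mode: compounds plus R1881 agonist added to MDA-kb2 AR-luc cells, incubated 16 h at 37C. Luciferase reporter luminescence quantified, with multiplexed CellTiter-Fluor readout for cell viability.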

“And” between values parts separate entries of the source, which are not always exact repeats. Equal values may be shown once. Inconclusive results are not listed. Where a structure was tested more than once in an assay, its records may differ in their call. The source made the active and inactive calls. Unless noted, calls come from the whole dose curve; as a rule, active = well fitted curve in the direction sought with a large enough effect in the repeat runs; inconclusive = weak or mixed curves; inactive = no such curve, though single readings can be large; an effect the other way counts as inactive or inconclusive.

Glucocorticoid receptor (Homo sapiens), sequence (P04150 whole entry, looked up): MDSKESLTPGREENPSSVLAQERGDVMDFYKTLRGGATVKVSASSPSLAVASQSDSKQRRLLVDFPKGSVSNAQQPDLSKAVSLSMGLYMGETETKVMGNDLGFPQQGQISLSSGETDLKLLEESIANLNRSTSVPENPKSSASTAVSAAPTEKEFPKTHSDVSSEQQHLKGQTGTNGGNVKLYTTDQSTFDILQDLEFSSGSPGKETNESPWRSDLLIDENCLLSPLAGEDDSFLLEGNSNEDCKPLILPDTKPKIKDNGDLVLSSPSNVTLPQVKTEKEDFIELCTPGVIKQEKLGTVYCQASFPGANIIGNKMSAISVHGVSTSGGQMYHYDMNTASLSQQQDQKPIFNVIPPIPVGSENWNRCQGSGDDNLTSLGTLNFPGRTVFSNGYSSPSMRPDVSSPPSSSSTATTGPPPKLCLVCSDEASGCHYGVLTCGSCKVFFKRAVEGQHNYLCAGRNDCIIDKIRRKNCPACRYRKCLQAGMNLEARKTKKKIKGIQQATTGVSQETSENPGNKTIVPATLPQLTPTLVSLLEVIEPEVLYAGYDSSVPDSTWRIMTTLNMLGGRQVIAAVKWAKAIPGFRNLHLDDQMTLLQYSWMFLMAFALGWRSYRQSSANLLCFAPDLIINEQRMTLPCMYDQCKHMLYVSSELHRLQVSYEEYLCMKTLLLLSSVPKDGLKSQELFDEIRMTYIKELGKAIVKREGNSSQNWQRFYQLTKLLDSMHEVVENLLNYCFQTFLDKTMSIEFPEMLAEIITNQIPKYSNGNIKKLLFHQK
Androgen receptor (Homo sapiens), sequence (P10275 whole entry, looked up): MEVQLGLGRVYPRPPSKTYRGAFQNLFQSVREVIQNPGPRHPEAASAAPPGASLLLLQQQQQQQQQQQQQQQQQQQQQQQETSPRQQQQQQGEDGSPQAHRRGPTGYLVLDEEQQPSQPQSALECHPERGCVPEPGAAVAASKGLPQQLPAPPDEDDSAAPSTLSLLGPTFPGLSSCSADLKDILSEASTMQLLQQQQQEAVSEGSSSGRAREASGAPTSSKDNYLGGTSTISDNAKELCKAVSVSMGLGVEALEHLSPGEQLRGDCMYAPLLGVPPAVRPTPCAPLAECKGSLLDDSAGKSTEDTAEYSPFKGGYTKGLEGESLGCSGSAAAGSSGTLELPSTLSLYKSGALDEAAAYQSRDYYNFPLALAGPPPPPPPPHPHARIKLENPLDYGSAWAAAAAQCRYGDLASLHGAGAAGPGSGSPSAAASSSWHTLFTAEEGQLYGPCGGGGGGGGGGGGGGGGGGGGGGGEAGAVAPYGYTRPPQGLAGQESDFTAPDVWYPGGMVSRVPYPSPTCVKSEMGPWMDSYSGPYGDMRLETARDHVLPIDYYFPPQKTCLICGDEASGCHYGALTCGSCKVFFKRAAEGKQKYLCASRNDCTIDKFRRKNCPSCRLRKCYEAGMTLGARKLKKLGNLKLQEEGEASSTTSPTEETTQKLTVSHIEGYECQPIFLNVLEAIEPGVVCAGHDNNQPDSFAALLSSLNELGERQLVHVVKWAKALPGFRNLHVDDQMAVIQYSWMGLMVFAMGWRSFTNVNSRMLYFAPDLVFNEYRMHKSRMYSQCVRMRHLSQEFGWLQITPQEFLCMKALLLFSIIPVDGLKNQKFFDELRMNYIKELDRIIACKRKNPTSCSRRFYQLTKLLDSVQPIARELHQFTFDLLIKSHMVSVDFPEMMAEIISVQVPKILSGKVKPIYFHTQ

With `Cc1nccn1-c1ccc(Sc2cccc(C3(C(N)=O)CCOCC3)c2)cc1`, the call in assay [1], in assay [3], in assay [4], in [5] and in assay [7] was inactive. The Potency entry in [2], in assay [6], in [8] and in [9] was “inactive” in each case. The Potency in assay [10] is 24.5 µM (active); in assay [11], 770 nM (active); in assay [12], 1.54 µM (active); in [13], 1.37 µM (active); in assay [14], 4.9 µM (active); in assay [15] it was 15.4 µM (active). The Potency in assay [16] was 27.3 µM (active).
As for `CCC(C)=O`, the outcome in assay [1], in assay [3], in [4], in assay [5] and in assay [7] was inactive. The Potency entry in [2], in [6], in assay [8], in assay [9], in assay [17] and in assay [11] was “inactive” in each case. In addition, the Potency entry in assay [12], in assay [13], in assay [14], in assay [15] and in assay [16] was “inactive” throughout.
Turning to `O=C1NCCN1`, the outcome in assay [1], in assay [3], in assay [4], in assay [5] and in assay [7] was inactive. The Potency entry in assay [2], in assay [6], in assay [8], in [9], in assay [10] and in assay [17] was “inactive” each time. For the same compound, the Potency entry in [11], in assay [13], in [14], in assay [15] and in assay [16] was “inactive” throughout.
Take `CO[C@H]1C=CO[C@@]2(C)Oc3c(C)c(O)c4c(O)c(c5c(c4c3C2=O)=NC2(CCN(CC(C)C)CC2)N=5)NC(=O)/C(C)=C\C=C/[C@H](C)[C@H](O)[C@@H](C)[C@@H](O)[C@@H](C)[C@H](OC(C)=O)[C@@H]1C`: the compound was classed as inactive in assay [1], in assay [3], in [4], in assay [5] and in assay [7]. Also, the Potency entry in assay [2], in assay [6], in [8], in [9], in assay [17] and in assay [14] was “inactive” each time. Also, the Potency result in [18], in assay [19], in assay [15] and in [20] was “inactive” throughout. Besides, the Potency in assay [11] was 16.8 µM (active) and 42.3 µM (active); in assay [12], 23.7 µM (active) and 47.5 µM (active); in [13] it was 11.9 µM (active) and 30 µM (active).
Turning to `N#C/C(=C1/SC[C@@H](c2ccc(Cl)cc2Cl)S1)n1ccnc1`, the outcome in [1], in assay [3], in assay [4], in assay [5] and in assay [7] was inactive. Besides, the Potency result in [2], in assay [6], in assay [8], in [9], in [17] and in [14] was “inactive” throughout. In [15], the Potency entry is “inactive”. In addition, the Potency in assay [11] is 21.1 µM (active) and 13.3 µM (active) and 26.6 µM (active); in assay [12] it was 26.6 µM (active) and 29.8 µM (active); in [13], 26.6 µM (active) and 23.7 µM (active) and 33.5 µM (active).
Regarding `CCCCC(CC)CNCC(CC)CCCC` (stereo unspecified), the call in assay [1], in assay [3], in [4], in assay [5] and in assay [7] was inactive. For the same compound, the Potency result in assay [2], in assay [6], in assay [8], in [9], in assay [17] and in assay [11] was “inactive” throughout. The Potency result in assay [12], in assay [13], in assay [14], in [15] and in assay [16] was “inactive” each time.
With `Cc1cc(O)c(C(C)C)cc1Cl`, the compound was classed as inactive in assay [1], in assay [3], in [4], in [5] and in assay [7]. Moreover, the Potency result in [2], in assay [6], in assay [8], in [9], in [17] and in assay [11] was “inactive” each time. In addition, in assay [14], the Potency result is “inactive”. Further, the Potency entry in assay [12] was “inactive and 61.1 µM (active)”; in assay [13], “inactive and 48.6 µM (active)”.
